{"source": "PubChem BioAssay AID1347414", "about": "(National Center for Advancing Translational Sciences (NCATS), 2020)", "note": "Inconclusive results are not listed. Unmarked numbers belong to inactive results. Active and inactive are the calls of the source. Calls follow the shape of the dose curve; as a rule, active = well fitted inhibition curve with a large enough effect; inconclusive = small, poorly fitted or top-dose-only effect; inactive = no such curve, though single readings can be large or run the other way. % is scaled to controls: 0 for no effect and ±100 for the full control effect; potency is read from the fitted curve at half-maximal effect."}
{"assay": "qHTS to identify inhibitors of the type 1 interferon - major histocompatibility complex class I in skeletal muscle: Secondary screen by immunofluorescence; also: nearly all actives have a fitted effect of over 70% in size;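 as to activity change, negative = inhibition: digitonin at 100 µM served as the cytotoxic control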", "settings": "C25cl48 myoblasts, IFN-b induced HLA-ABC immunofluorescence, 24 h; series mostly up to 49.8 µM; activity change, negative = inhibition: at the top concentration", "procedure,_shortened": "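Immortalized human myoblasts C25cl48 were stimulated with 4.0 ng/ml IFN-beta and exposed to an 11-point 1:3 compound titration, top 50 uM, for 24 h at 37 C. They were then fixed and immunostained for HLA-ABC, and quantified by laser scanning cytometry.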", "units": {"activity change, negative = inhibition": "%"}}
{"smiles": "c1cc(Nc2cc(C3CC3)[nH]n2)nc(Nc2ccc3nc[nH]c3c2)n1", "Potency": "0.647 µM (active)"}
{"smiles": "CCCCc1nc2cc(/C=C/C(=O)NO)ccc2n1CCN(CC)CC", "Potency": "0.364 µM (active)"}
{"smiles": "COC(=O)N[C@@H](C)CNc1nccc(-c2cn(C(C)C)nc2-c2cc(Cl)cc(NS(C)(=O)=O)c2F)n1", "activity change, negative = inhibition": -26.1}
{"smiles": "COc1cc(Nc2ncc(F)c(Nc3ccc4c(n3)NC(=O)C(C)(C)O4)n2)cc(OC)c1OC", "activity change, negative = inhibition": 0.596}
{"smiles": "COc1cccc2nc(-c3cccs3)nc(NN3C(=O)C=C(C)C3=O)c12", "Potency": "1.82 µM (active)"}
{"smiles": "O=C(/C=C/c1ccc(CN(CCO)CCc2c[nH]c3ccccc23)cc1)NO", "Potency": "0.0364 µM (active)"}
{"smiles": "CC(C)[C@H](C(=O)Nc1ccc(C(=O)NO)cc1)c1ccccc1", "Potency": "0.458 µM (active)"}
{"smiles": "CC(C)c1cnn2c(NCc3ccccc3)cc(N[C@@H](CO)[C@H](O)CO)nc12", "Potency": "0.914 µM (active)"}
{"smiles": "CC[C@@]1(O)C(=O)OCc2c1cc1n(c2=O)Cc2c-1nc1cc(F)c(C)c3c1c2[C@@H](N)CC3", "Potency": "1.29 µM (active)"}
{"smiles": "CC(C)C[C@H](NC(=O)[C@H](CCc1ccccc1)NC(=O)CN1CCOCC1)C(=O)N[C@@H](Cc1ccccc1)C(=O)N[C@@H](CC(C)C)C(=O)[C@@]1(C)CO1", "Potency": "0.0647 µM (active)"}
{"smiles": "COC(=O)Nc1nc2ccc(C(=O)c3ccc(F)cc3)cc2[nH]1", "activity change, negative = inhibition": 8.22}
{"smiles": "N#CCC1(n2cc(-c3ncnc4[nH]ccc34)cn2)CN(C2CCN(C(=O)c3ccnc(C(F)(F)F)c3F)CC2)C1", "Potency": "1.29 µM (active)"}
{"smiles": "COc1cccc2c1C(=O)c1c(O)c3c(c(O)c1C2=O)C[C@@](O)(/C(CO)=N/NC(=O)CCCCCN1C(=O)C=CC1=O)C[C@@H]3O[C@H]1C[C@H](N)[C@H](O)[C@H](C)O1", "Potency": "1.02 µM (active)"}
{"smiles": "CCN(CC)Cc1ccc2cc(COC(=O)Nc3ccc(C(=O)NO)cc3)ccc2c1", "Potency": "0.258 µM (active)"}
{"smiles": "CC(C)CC(=O)Nc1n[nH]c2c1CN(C(=O)C1CCN(C)CC1)C2(C)C", "Potency": "0.23 µM (active)"}
{"smiles": "Cc1ccc(-c2ncn(-c3ccc(Nc4nccc(-c5cccc(N6CCOCC6)c5)n4)cc3)n2)cn1", "Potency": "1.82 µM (active)"}
{"smiles": "COC(=O)c1nc(Cl)c(Cl)nc1N", "Potency": "5.76 µM (active)"}
{"smiles": "C=CC(=O)N1CC/C(=C\\c2ccc(F)c([N+](=O)[O-])c2)C(=O)/C(=C/c2ccc(F)c([N+](=O)[O-])c2)C1", "Potency": "0.182 µM (active)"}
{"smiles": "Cc1oncc1C(=O)Nc1ccc(C(F)(F)F)cc1", "activity change, negative = inhibition": 10.8}
{"smiles": "Cc1ccc2nc(NCCN)c3ncc(C)n3c2c1", "Potency": "4.08 µM (active)"}
{"smiles": "CC(C)c1nn(-c2c(Cl)cccc2Cl)c2nc(Cc3ccc(OCCO)cc3)[nH]c(=O)c12", "Potency": "0.0229 µM (active)"}
{"smiles": "CO[C@H]1C(=O)[C@]2(C)[C@@H](OC)C[C@H]3OC[C@@]3(OC(C)=O)[C@H]2[C@H](OC(=O)c2ccccc2)[C@]2(O)C[C@H](OC(=O)[C@H](O)[C@@H](NC(=O)OC(C)(C)C)c3ccccc3)C(C)=C1C2(C)C", "activity change, negative = inhibition": 2.93}
{"smiles": "Cc1cnc(Nc2ccc(N3CCN(C)CC3)cc2)nc1Nc1cccc(S(=O)(=O)NC(C)(C)C)c1", "Potency": "3.64 µM (active)"}
{"smiles": "C=C1C(=O)O[C@@H]2[C@H]3O[C@]3(C)CC/C=C(\\C)CC[C@@H]12", "Potency": "7.26 µM (active)"}
{"smiles": "O=[N+]([O-])c1ccc2c(c1)S(=O)(=O)C=C2", "Potency": "1.82 µM (active)"}
{"smiles": "CCS(=O)(=O)N1CCN(c2ccc(Nc3ncc(C(N)=O)c(NC4CC4)n3)cc2)CC1", "Potency": "1.29 µM (active)"}
{"smiles": "Cc1cc(Nc2nc(N[C@@H](C)c3ncc(F)cn3)ncc2Cl)n[nH]1", "Potency": "0.647 µM (active)"}
{"smiles": "CNC(=O)c1ccc(Nc2ncc(C(F)(F)F)c(NCc3nccnc3N(C)S(C)(=O)=O)n2)cc1", "Potency": "6.47 µM (active)"}
{"smiles": "CN1CCN(c2cccc(Nc3nc4c(-c5ccc(S(C)(=O)=O)cc5)cccn4n3)c2)CC1", "Potency": "1.82 µM (active)"}
{"smiles": "Fc1ccc(CNc2ncnc3ccc(F)cc23)cc1", "activity change, negative = inhibition": -27.2}
{"smiles": "CC(C)(C)CC(=O)OCC(=O)[C@@]1(O)CC[C@H]2[C@@H]3CCC4=CC(=O)C=C[C@]4(C)[C@H]3[C@@H](O)C[C@@]21C", "activity change, negative = inhibition": -8.02}
{"smiles": "C[C@H]1C[C@@H]2[C@H]([C@@H](O)C[C@@]3(C)[C@H]2CC[C@]3(O)C(=O)CO)[C@@]2(C)C=CC(=O)C=C12", "activity change, negative = inhibition": -26.3}
{"smiles": "CCCC(=O)O[C@]1(C(=O)CO)CC[C@H]2[C@@H]3CCC4=CC(=O)CC[C@]4(C)[C@H]3[C@@H](O)C[C@@]21C", "activity change, negative = inhibition": -0.267}
{"smiles": "COc1ncc(Nc2ncc(C(C)N3CCN(S(C)(=O)=O)CC3)cc2-c2nc(C)nc(N)n2)cc1F", "note": "(centres undefined)", "activity change, negative = inhibition": -17.3}
